Among the data in PubChem BioAssay (NCATS) are Potency values, retold here.

Inconclusive results are not listed. Active and inactive are the calls of the source. The call rests on the fitted dose curve; in most records, active means well fitted inhibition curve with a large enough effect; inconclusive means small, poorly fitted or top-dose-only effect; inactive means no such curve, though single readings can be large or run the other way.

Assay [1] has as its system Zika virus NS2B-NS3 protease (unlinked complex). Description: Primary screen GU Rhodamine qHTS for Zika virus inhibitors: Unlinked NS2B-NS3 protease assay (AID 1347159). Further: nearly all actives have a fitted effect of over 60% in size. The gist of the method: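 Buffer 10 mM Tris-HCl pH 8.0, 0.01% Tween 20. Unlinked protease 25 nM; compound preincubation 15 min, RT, protected from light. Substrate Rhod110, 1.5 microM; ~15% conversion in 15 min.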
(In general: qHTS replaces the single test concentration by a dilution series.)

In assay [2] the test system is Zika virus NS2B-NS3 protease (linked construct). Description: Primary screen NINDS Rhodamine qHTS for Zika virus inhibitors (AID 1347160). Further: nearly all actives have a fitted effect of over 55% in size. Put shortly:
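Aprotinin served as in-plate control. Conditions: 25 nM linked NS2B-NS3, pH 8.0 Tris buffer, titrated compounds, 15 min preincubation and 15 min reaction with 1.5 microM Rhod110 substrate at room temperature.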
Potency means the concentration at half of the fitted maximal effect.

Take `CON(C)C(=O)[C@H](O)[C@H](Cc1ccccc1)NC(=O)c1cc2cc(Cl)ccc2[nH]1`: the Potency entry in assay [1] and in assay [2] was “inactive” each time.

In the case of `O=C1C=CC(O)(/C=C/C(=O)OC[C@H]2O[C@@H](Oc3ccc(O)cc3)[C@H](O)[C@@H](O)[C@@H]2O)C=C1`, the Potency entry in assay [1] and in assay [2] was “inactive” throughout.

`C=CC[C@]12C[C@@H](OC)C(=O)C(OC)=C1O[C@@H](c1cc(OC)c3c(c1)OCO3)[C@@H]2C`: the Potency result in assay [1] and in assay [2] was “inactive” each time.

In the case of `CC(=O)O[C@]1(C(C)=O)CC[C@H]2[C@@H]3C[C@H](C)C4=CC(=O)C=C[C@]4(C)[C@@]3(F)[C@@H](O)C[C@@]21C`, the Potency entry in assay [1] and in assay [2] was “inactive” each time.

For `CNC(=O)c1cccc(-c2ccc3c(N4CCOC[C@@H]4C)nc(N4CCOC[C@@H]4C)nc3n2)c1`, the Potency entry in assay [1] and in assay [2] was “inactive” throughout.

In the case of `CC(O)c1cc(C(=O)N[C@@H](C)Cn2ccc(-c3ccc(C#N)c(Cl)c3)n2)n[nH]1` (some centres undefined), the Potency entry in assay [1] and in assay [2] was “inactive” each time.

Turning to `CC1=C2C(O)C(=O)OC(c3ccoc3)C2(C)CCC1O` (centres undefined), the Potency entry in assay [1] and in assay [2] was “inactive” each time.

As for `NC(=O)c1csc(C2OC(CO)C(O)C2O)n1` (centres undefined), the Potency entry in assay [1] and in assay [2] was “inactive” each time.

As for `CC(C)Oc1ccc(C(=O)NC(CNC(=O)CN(C)C)Cc2ccc(-c3cn4cccc(C(C)O)c4n3)cc2)cc1Cl` (centres undefined), the Potency entry in assay [1] and in assay [2] was “inactive” in each case.

As to `CCN1CCN(Cc2ccc(NC(=O)c3ccc(C)c(/C=C/c4cnc5[nH]ccc5c4OC)c3)cc2C(F)(F)F)CC1`, the Potency entry in assay [1] and in assay [2] was “inactive” each time.

For the compound `NCc1c[nH]c(=S)n1[C@@H]1CCc2c(F)cc(F)cc2C1`, the Potency entry in assay [1] and in assay [2] was “inactive” each time.

For `COc1ccc(CNC(=O)c2sc3nc(C)cc(C)c3c2N)cc1`, the Potency result in assay [1] and in assay [2] was “inactive” in each case.

As to `CCC(COC)n1nnc2c(Nc3ccc(OC)cc3C)nc(C)cc21` (centres undefined), the Potency entry in assay [1] and in assay [2] was “inactive” each time.

In the case of `C[C@@H]1N[C@H]2N(C1=O)c1ccccc1[C@@]2(O)C[C@@H]1C(=O)N[C@@H](C)c2nc3ccccc3c(=O)n21`, the Potency entry in assay [1] and in assay [2] was “inactive” throughout.

As to `COC(=O)C1(C)CCC2(C(=O)O)CCC3(C)C(=CCC4C5(C)CC(O)C(OC6OCC(O)C(O)C6O)C(C)(CO)C5CCC43C)C2C1` (centres undefined), the Potency entry in assay [1] and in assay [2] was “inactive” each time.

Take `COc1cc(O)c2c(c1)C1=C[C@H](O)[C@@H](O)C[C@]1(C)OC2=O`: the Potency entry in assay [1] and in assay [2] was “inactive” each time.

`C[C@@H]1C(=O)OC[C@H]2C(C(=O)O)=C[C@@H]3CC(C)(C)C[C@]312`: the Potency entry in assay [1] and in assay [2] was “inactive” each time.

For the compound `CC12CCC(OC3OC(CO)C(O)C(OC4OC(CO)C(O)C(O)C4O)C3O)CC1CCC1C2CCC2(C)/C(=C3/COC(=O)C3)CCC12O` (centres undefined), the Potency result in assay [1] and in assay [2] was “inactive” throughout.

On to `CC(=O)O[C@@H]1C[C@H](O)[C@@]23CO[C@H](O)[C@]1(C)C2C[C@@H](O)[C@]1(C)C3C(=O)[C@H](OC(C)=O)[C@@]2(C)[C@H](c3ccoc3)C[C@H]3O[C@]321` (some centres undefined), for which the Potency result in assay [1] and in assay [2] was “inactive” throughout.

For `Cc1ccc(F)cc1C(=O)Nc1ccc(C(=O)N2Cc3cccn3Cc3ccccc32)c(Cl)c1`, the Potency result in assay [1] and in assay [2] was “inactive” throughout.

As to `C=CC(=O)Nc1cccc(CN2C(=O)N(c3c(Cl)c(OC)cc(OC)c3Cl)Cc3cnc(NCCCCN(CC)CC)nc32)c1`, the Potency entry in assay [1] and in assay [2] was “inactive” in each case.

As for `CCCCNc1ccc(-c2ccc(CN3CCOCC3)cn2)c(NC2CCC(O)CC2)c1` (centres undefined), the Potency entry in assay [1] and in assay [2] was “inactive” each time.

On to `C=C(F)c1sc(CNCCCNc2cc(=O)c3ccccc3[nH]2)c(C)c1Br`, for which the Potency entry in assay [1] and in assay [2] was “inactive” in each case.

For `Cc1cc(NC(=O)Nc2ccc(F)c(F)c2)n(-c2ccccc2)n1`, the Potency entry in assay [1] and in assay [2] was “inactive” throughout.

Turning to `COC(=O)c1ccccc1O[C@@H]1O[C@H](CO)[C@@H](O)[C@H](O)[C@H]1O[C@@H]1O[C@@H](C)[C@H](O)[C@@H](O)[C@H]1O`, the Potency result in assay [1] and in assay [2] was “inactive” in each case.

As for `Cc1cc(OCc2nc(-c3ccccc3Cl)cs2)ccc1OCC(=O)O`, the Potency was 12.6 µM (active) in assay [1] and 14.1 µM (active) in assay [2].

In the case of `C=C1C(=O)O[C@H](CCC)[C@H]1C(=O)O`, the Potency entry in assay [1] and in assay [2] was “inactive” each time.

On to `CCCCNc1ncc2c(-c3ccc(CN4CCN(C)CC4)cc3)cn(C3CCC(O)CC3)c2n1` (centres undefined), for which the Potency result in assay [1] and in assay [2] was “inactive” throughout.

As to `CC1(C)CCCC2(C)C1C(O)C=C(CO)C2(O)CO` (centres undefined), the Potency entry in assay [1] and in assay [2] was “inactive” throughout.

In the case of `C[C@H](C/C=C/C(C)(C)O)[C@H]1CC[C@@]2(C)[C@@H]3[C@@H](O[C@@H]4O[C@H](CO)[C@@H](O)[C@H](O)[C@H]4O)C=C4C(CC[C@H](O)C4(C)C)[C@]3(C=O)CC[C@]12C` (some centres undefined), the Potency entry in assay [1] and in assay [2] was “inactive” in each case.

With `C=CC(C)(O)CC[C@H]1C(=C)CCC2[C@](C)(C(=O)O)CCC[C@@]21C` (some centres undefined), the Potency entry in assay [1] and in assay [2] was “inactive” throughout.

Take `N#C[C@@H]1CCCN1C(=O)CNC12CC3CC(CC(O)(C3)C1)C2`: the Potency result in assay [1] and in assay [2] was “inactive” each time.
